Data reported in PubChem BioAssay AID2314 (National Center for Advancing Translational Sciences (NCATS), 2010).
The whole screen tested about 300,000 compounds, of which about 37,000 (12%) were called active. Rule as the data show it: active = max response mostly above about 13% (no sharp cut-off); inactive = mostly below about 14%. Shown is part of a subset that was picked to be rich in actives.

Test: Cycloheximide Counterscreen for Small Molecule Inhibitors of Shiga Toxin; also: read at 38.3 µM for the half of the compounds with a filed dose; 0% is about no effect
Settings: cell reporter, cycloheximide protein synthesis inhibition counterscreen; stronger effect = higher value

Row | SMILES | max response
1 | CCCCNc1ccc(C(=O)Nc2cccc(C)n2)cc1[N+](=O)[O-] | 12.7% (active)
2 | Cc1cccc(NC(=O)CSc2nc3[nH]ncc3c(=O)[nH]2)c1 | 6.25% (inactive)
3 | O=C1COc2ccc(C(=O)COC(=O)C3CC(O)CN3S(=O)(=O)c3ccc(Cl)cc3)cc2N1 (configuration not stated) | -1.44% (inactive)
4 | CCOc1ccc2c(=O)c(-c3ccc4c(c3)OCCCO4)c(C)oc2c1 | 7.6% (inactive)
5 | O=C(NCc1ccco1)/C(=C/c1cccc([N+](=O)[O-])c1)NC(=O)c1ccco1 | 1.87% (inactive)
6 | CC(=O)N1CC(C)c2scc(C)[n+]2-c2ccccc21 (configuration not stated) | -4.21% (inactive)
7 | C/C(=N\NC(=O)CNc1cccc2ccccc12)c1ccc(Br)s1 | -2.1% (inactive)
8 | Cc1cccc(C(=O)OCC(=O)Nc2sc3c(c2C#N)CCC3)c1 | -3.19% (inactive)
9 | CC(NC(=S)Nc1ccc(S(N)(=O)=O)cc1)c1ccc2c(c1)OCO2 (configuration not stated) | -3.68% (inactive)
10 | Cc1ccc(NC(=S)NC2CCCC2)cc1 | 26.6% (active)
11 | FC(F)(F)c1ccc(CN2C[C@@H]3C(c4ccccc4)C4(c5ccccc5)CC3(C4)[C@H]2c2ccccc2)cc1 (some centres not stated) | -2.46% (inactive)
12 | O=C(NC1CC1)c1cccc(Br)c1 | -2.43% (inactive)
13 | Cc1ccccc1C(=O)NC(=S)Nc1ccc(N2CCN(C(=O)c3ccccc3)CC2)cc1 | -3.14% (inactive)
14 | CCn1c2ccccc2c2cc(NC(=O)COC(=O)c3ccccc3Br)ccc21 | 1.49% (inactive)
15 | CC(=O)c1ccc2c(c1)OCCOCCOc1ccc(C(C)=O)cc1OCCOCCO2 | 0.857% (inactive)
16 | NS(=O)(=O)c1ccc(NC(=O)COC(=O)c2ccco2)cc1 | -1.96% (inactive)
17 | Cc1cc(NC(=O)Nc2ccccc2[N+](=O)[O-])no1 | 16.1% (active)
18 | Cc1cccc(N2Cc3ccccc3C2=NC(=O)c2ccc(Cl)nc2)c1 | 35.1% (active)
19 | COc1ccc([N+](=O)[O-])cc1C1NN=C(c2cccc3ccccc23)S1 (configuration not stated) | -2.19% (inactive)

Row | SMILES | max response
20 | COc1ccc(N2CCN(C(=O)c3ccc(N4CCCCS4(=O)=O)cc3)CC2)cc1 | -2.57% (inactive)
21 | CCO[C@H]1OC(C(=O)N2CCCCCCC2)=C[C@@H](c2ccc(C(F)(F)F)cc2)[C@@H]1CCCO | -3.3% (inactive)
22 | CN1CCN(c2cc3c(cc2F)c(=O)c(C(=O)O)cn3CCF)CC1 | -3.38% (inactive)
23 | Cc1cccc(C(=O)NCCCN(C)CCCNC(=O)c2cccc(C)c2)c1 | -0.372% (inactive)
24 | O=C(c1c(Cl)nc2sccn12)N1CCCc2ccccc21 | 11.5% (inactive)
25 | Cn1c(SCC(=O)N2CCOCC2)nnc1-c1ccc2ncccc2c1 | -0.963% (inactive)
26 | O=C1OC2(CCCCC2)CC2=C1C1O[C@](c3ccsc3)(Cc3ccccc31)O2 | -3.19% (inactive)
27 | Cc1c(C(=O)NCc2ccccc2)cnn1-c1ccccc1 | 22.7% (inactive)
28 | CCNCCC(=O)N1c2ccccc2Sc2ccc(NC(=O)OCC)cc21 | -6.47% (inactive)
29 | O=C(NCc1ccc(Cl)cc1)C1CCN(S(=O)(=O)c2cccs2)CC1 | -3.46% (inactive)
30 | CCOCCOC(=O)C(C)Oc1ccc(Oc2ncc(C(F)(F)F)cc2Cl)cc1 (configuration not stated) | 0.288% (inactive)
31 | Cc1ccc(C2C(C#N)C(C#N)N3CCCN23)cc1 (configuration not stated) | 14.4% (inactive)
32 | Cc1nonc1C1CCCN1Cc1nc(-c2ccc(F)cc2F)oc1C (configuration not stated) | 6.22% (inactive)
33 | COc1ccc(S(=O)(=O)N2CCOCC2)cc1C(=O)Nc1nc2ccccc2s1 | 8.09% (inactive)
34 | CCOC(=O)CNC(=O)CSc1ncccc1-c1nc2ccccc2[nH]1 | 6.47% (inactive)
35 | CCN(C(=O)c1ccc(Br)cc1)c1ccccc1 | -3.18% (inactive)
36 | Cc1ccc(C(=O)Cn2cc([N+](=O)[O-])nc2C)cc1 | -1.83% (inactive)
37 | C#CC(CCN1CCCCC1)(OC)c1ccccc1 (configuration not stated) | -1.93% (inactive)
38 | Cc1ccc(CC(=O)Nc2cccc(C#N)c2)cc1 | 14.1% (inactive)

Row | SMILES | max response
39 | Cc1ccc(C2CC(c3cccc(NS(C)(=O)=O)c3)=NN2S(C)(=O)=O)cc1 (configuration not stated) | 45.1% (active)
40 | COc1ccccc1OCc1ccc(C(=O)NC(C)c2ccccc2)o1 (configuration not stated) | -0.796% (inactive)
41 | Cc1ccc(C23CC4CC(CC(C(=O)NCC(=O)O)(C4)C2)C3)cc1 | -6.43% (inactive)
42 | Cc1cc(C)cc(NC(=O)CSc2ccccc2)c1 | 18.6% (active)
43 | c1ccc2sc(N3CCNCC3)nc2c1 | 11.7% (inactive)
44 | O=[N+]([O-])c1cccc(C2=NCCS2)c1 | 7.65% (inactive)
45 | COc1ccccc1N1CCN(C(=O)c2cc(-c3ccc(Cl)c(Cl)c3)on2)CC1 | -1.8% (inactive)
46 | CN(C)/C=C(/C(=O)c1ccc(Cl)c(Cl)c1)c1nnnn1-c1ccccc1 | 0.0457% (inactive)
47 | CC1(C)c2[nH]c3ccccc3c2C[C@H]2C(=O)N(N)CC(=O)N21 | -5.11% (inactive)
48 | CN1CCN(C(=O)c2cnn(-c3ccccc3)c2NC(=O)c2ccc([N+](=O)[O-])cc2)CC1 | -1.78% (inactive)
49 | Cc1ccc2c(c1)C1CN(C)CCC1N2S(=O)(=O)c1ccc(Oc2ccc([N+](=O)[O-])cc2)cc1 (configuration not stated) | -3.12% (inactive)
50 | CN(CC(=O)Nc1ccc(Cl)cc1)C(=O)CNC(=O)c1ccc2ccccc2c1 | 24.6% (active)
51 | Cc1ccc(C(=O)/C=C/Nc2ccc(S(=O)(=O)Nc3onc(C)c3C)cc2)cc1 | 48.2% (active)
52 | COc1ccc(CN(C(=O)c2cccs2)c2nccs2)cc1OC | -2.68% (inactive)
53 | COc1ccccc1OCc1ccc(C(=O)N2CCN(C)CC2)o1 | 1.3% (inactive)
54 | Nc1nc(SCCOc2ccccc2)n[nH]1 | 10.5% (inactive)
55 | COc1ccc(Cc2nc3ccc(C(=O)N4CCC(N(C)C)C4)cc3o2)cc1 (configuration not stated) | 7.38% (inactive)
56 | Cc1onc(NC(=O)c2ccc([N+](=O)[O-])o2)c1Br | 60.9% (active)
57 | Oc1ccc(Cl)cc1C1C=C(c2ccc3c(c2)OCO3)NC(c2ccc(F)c(Br)c2)N1 (configuration not stated) | 50.7% (active)
